Screens (PubChem BioAssay)
TGFb inhibitor – TGF-b pathway inhibition; HepG2 CAGA-GFP TGF-b/SMAD3 reporter, GFP fluorescence, 18 h; TGF-beta stimulated, 500 pg/mL final; Potency, µM (doses to about 46.1 µM), for inactives: top-dose activity, negative = inhibition, hits mostly inhibitors; hit rate 1.2% among 410,000; AID 588855; also: % is scaled to controls: 0 for no effect and ±100 for the full control effect; nearly all actives have a fitted effect of over 65% in size
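Read-out: total well GFP (ex488/em500-530) summed from mean per-cell fluorescence. Cells: HEPG2 CAGA-GFP, 1% FBS DMEM, 18 h at 37 degrees C with 500 pg/mL final TGF-beta. Unstimulated wells served as the full-inhibition control; stimulated DMSO wells = 0%.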
TDP1 cell noCPT – qHTS for Inhibitors of human tyrosyl-DNA phosphodiesterase 1 (TDP1): qHTS in cells in absence of CPT; DT40 Tdp1-/- hTDP1 cells, no CPT, ATP luminescence, 48 h; Potency, µM (titrated, usually from 46.2 µM), without a hit: at the highest dose activity change, negative = growth inhibition, usual class: inhibitors; hit rate 15% among 420,000; AID 686978, 2013; also: % is scaled to controls: 0 for no effect and ±100 for the full control effect; nearly all actives have a fitted effect of over 55% in size
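Luminescent ATP content (CellTiter-Glo) served as the growth readout. Knockout chicken DT40 cells expressing human TDP1 were exposed to compounds without camptothecin for a minimum 48 hr at 37 °C.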
DT40 TDP1 CPT – DT40-hTDP1 cell growth loss with CPT | chicken DT40 Tdp1-/-;hTDP1 cells + 20 nM CPT, ATP luminescence, 48 h | Potency, µM (top dose mostly 46.2 µM), without a hit: top-dose activity change, negative = growth inhibition, actives largely listed as inhibitors | hit rate 12% among 420,000 | AID 686979; also: % is scaled to controls: 0 for no effect and ±100 for the full control effect; nearly all actives have a fitted effect of over 55% in size
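Chicken DT40 Tdp1-/- cells complemented with human TDP1, 400 cells/well, exposed to compounds plus 20 nM camptothecin for at least 48 h at 37 C; viability read as ATP content by CellTiter-Glo luminescence.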
HT1080 IDH1KD tx – toxicity to HT-1080 IDH1 knockdown cells (counter line). Potency, µM (highest dose often 46.1 µM), without a hit: at the top dose activity, negative = toxicity, usual class: cytotoxic. hit rate 2% among 360,000. HT-1080 IDH1 knockdown viability, ATP luminescence, 48 h;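 also: 0% = DMSO wells and -100% = cell-free medium wells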
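Using the IDH1-knockdown HT-1080 line run in the same batch and compound series as the NT line, viability after 48 h at 37 °C was determined by CellTiter-Glo luminescence and expressed as % activity.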
HT1080NT lethal – kills 2HG-producing HT-1080-NT fibrosarcoma cells | hit rate 1.6% among 360,000 | Potency, µM (series often up to 46.1 µM), inactives show top-dose activity, negative = less viability, actives largely listed as cytotoxic | HT-1080-NT fibrosarcoma viability, CellTiter-Glo ATP luminescence, 48 h;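 also: NT is the 2HG producing partner of a matched IDH1 knockdown line; 0% = DMSO-treated cells and -100% = media-only wells without cells; nearly all actives have a fitted effect of over 55% in size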
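HT-1080-NT; 750 cells/well; 5% FBS RPMI; 48 h compound, 37 degrees C; CellTiter-Glo luminescence; curve fitting and curve-class assignment.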
HepG2 tox – HepG2 cytotoxicity, counter-screen for TGF-b inhibitors; HepG2 CAGA-GFP viability, ATP luminescence, 18 h; Potency, µM (highest dose often 46.1 µM), for inactives: at the highest dose activity change, negative = cytotoxicity, usual class: cytotoxic; hit rate 0.76% among 410,000
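HepG2 CAGA-GFP cells (1000/well, DMEM with 1% FBS) received compound, then TGF-beta at 500 pg/mL final, and were incubated 18 hours at 37 degrees C. Viability was read by CellTiter-Glo luminescence. Media-only wells were set as complete cell-killing and DMSO as no toxicity.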
The depositor's hits bear a star; ? = inconclusive; . = not tested or not shown; [ ] = remark or other dose. Sampled rows, rich in hits. Any-hit rate of the full collection: about 17%. Calls follow the shape of the dose curve; as a rule, active = well fitted curve in the direction sought with a large enough effect; inconclusive = small, poorly fitted or top-dose-only effect, or another doubt; inactive = no such curve, though single readings can be large; an effect the other way counts as inactive or inconclusive. Potency is read from the fitted curve at half-maximal effect.

SMILES	TGFb inhibitor	TDP1 cell noCPT	DT40 TDP1 CPT	HT1080 IDH1KD tx	HT1080NT lethal	HepG2 tox
O=C(CCSCc1ccc(Cl)cc1)N1CCN(c2ccccc2F)CC1	?	-5%	-12%	.	.	-29%
CCOc1ccc(CN(C)CC(=O)Nc2ccc([N+](=O)[O-])cc2Cl)cc1	-2%	18µM*	?	-9%	-4%	-11%
Brc1ccc2oc3c(N4CCOCC4)ncnc3c2c1	-12%	12µM*	?	12%	10%	16%
COc1ccccc1C(=O)OCC(=O)Nc1ccc(N2CCCCC2)cc1	-5%	?	?	.	.	-8%
O=C(N/N=C\c1ccc(O)c([N+](=O)[O-])c1)c1ccccc1-n1cccc1	-7%	?	-5%	1%	-3%	-29%
COc1ccc(C2C=C(c3ccc(Br)cc3)Nc3nnnn32)c(OC)c1 (stereo unspecified)	-1%	23µM*	-98%	.	.	-19%
Cc1cccc(-n2c(C)cc(C(=S)N3CCOCC3)c2C)c1C	-12%	18µM*	15µM*	5%	8%	8%
CCC(C)OC(=O)C[N+](C)(C)CCOC1CC2CCC1(C)C2(C)C (stereo unspecified)	10%	1.5µM*	1.2µM*	-24%	-15%	-19%
CCc1nc2oc3cc(OC)ccc3c(=O)c2c(=O)n1Cc1ccco1	0%	-28%	-8%	-1%	7%	-19%
COc1cccc(C(=O)CC2(O)C(=O)Nc3ccc(Cl)cc32)c1 (stereo unspecified)	?	?	?	.	.	-15%
COc1cc(-c2[nH]ncc2CN(C)Cc2nonc2C)cc(OC)c1OC	-11%	16µM*	?	-7%	-1%	-9%
CCCCCCCCCCCCCCCC(=O)OCC(COP(=O)(O)O)OC(=O)CCCCCCCCCCCCCCC (stereo unspecified)	.	0%[4.12 µM]	3%[4.12 µM]	.	.	.
CCCSCCCNC(=O)C1CCN(C(=O)c2cnn(-c3ccccc3)c2-n2cccc2)CC1	?	?	18µM*	.	.	-10%
O=C(C1CCN(C2CCN(Cc3ccc4c(c3)CCO4)CC2)CC1)N1CCOCC1	2%	-13%	14%	-2%	3%	-6%
O=C(Nc1cccc(Cl)c1Cl)C1CCCO1 (stereo unspecified)	4%	-13%	-9%	22%	18%	-1%
Cc1cc(SCn2nnc3ccccc3c2=O)nc2ccccc12	0%	-27%	-12%	-2%	-2%	-13%
CC(C)(Cc1cccc(CC(C)(C)C(=O)O)c1)C(=O)O	5%	-1%	?	4%	12%	5%
Cc1ccc(Nc2nc(N)nc(CN3CCN(c4ccccc4)CC3)n2)cc1Cl	?	18µM*	?	?	-30%	-70%
COc1ccc(C2=NN(CN3C(=O)C(=O)c4ccccc43)C(c3ccc(Br)cc3)C2)cc1 (stereo unspecified)	-3%	6.5µM*	16µM*	4%	9%	-20%
Cc1cccn2c(=O)c3cc(C#N)c(=O)n(-c4nnc(SCc5ccccc5F)s4)c3nc12	-14%	6.5µM*	?	.	.	-5%
Cc1ccc2cc(C3CC(c4ccco4)=NN3S(C)(=O)=O)c(Cl)nc2c1 (stereo unspecified)	1%	?	0%	-8%	-1%	9%
O=C(NCCN1CCCC1)c1cccc(Cl)c1	-10%	-5%	20%	18%	?	-12%
CCc1ccc(C2=CC(c3cc(Br)ccc3F)n3ncnc3N2)cc1 (stereo unspecified)	-2%	18µM*	23µM*	-7%	-8%	-27%
O=C(/C=C/c1ccco1)Nc1nc(-c2ccccn2)cs1	?	7.3µM*	7.3µM*	-19%	-17%	15%
COc1cccc(-c2sc3ccc(OC)cc3c2-c2cnc(N3CCOCC3)nc2)c1	.	-24%	-9%	-12%	4%	.
SMILES	TGFb inhibitor	TDP1 cell noCPT	DT40 TDP1 CPT	HT1080 IDH1KD tx	HT1080NT lethal	HepG2 tox
CC1=C(c2ccc(C)c(C)c2)S(=O)(=O)N=C1N1CCC(C(=O)N2CCCCC2)CC1	0%	?	?	.	.	-11%
O=C(NCc1ccccc1Cl)c1nnc(Cc2ccc(Cl)cc2)o1	39%	-16%	-1%	.	.	8%
Cc1cccc(NC(=S)N/N=C/c2cccn2Cc2ccc(F)cc2)c1	3%	16µM*	?	-14%	-20%	-37%
Cc1cccc(NC(=O)CSc2nnc(CNC(=O)c3ccco3)n2C)c1C	14%	2%	4%	-1%	-9%	25%
CCc1cnc(Nc2nc(C(N)Cc3ccc(F)cc3)cs2)nc1 (stereo unspecified)	?	18µM*	12µM*	23µM*	?	-95%
COc1ccc(Nc2ncc3c(n2)CCN(Cc2ccc(Br)s2)C3)c(OC)c1	1%	13µM*	21µM*	.	.	4%
CCCCC/C=C\C/C=C\C/C=C\C/C=C\CCCC(=O)O[C@@H](CO)COCCCCCCCCCCCCCCCC	.	0%[4.12 µM]	3%[4.12 µM]	.	.	.
CCc1ccccc1NC(=O)CC1Sc2ccc(C(F)(F)F)cc2NC1=O (stereo unspecified)	13%	-22%	-7%	.	.	-51%
O=C(CNC(=S)N(Cc1ccccc1)Cc1cccs1)NCc1ccc(F)cc1	14%	?	-30%	-26%	-12%	-3%
COc1ccccc1C/C(N)=N/OC(=O)c1ccc(C)c([N+](=O)[O-])c1	-6%	?	?	10µM*	-2%[9.24 µM]	2%
COc1ccc(OC)c(CCNC(=O)c2nn(C)c3c2CSc2ccccc2-3)c1	-14%	?	?	.	.	-29%
CCN(C(=O)c1cc2c(=O)[nH]c3ccc(C)cc3c2s1)c1ccccc1F	6%	?	13µM*	-3%	1%	-4%
